{
  "source": "PubChem BioAssay (Tox21)",
  "note": "Where “and” joins values, the source holds several entries; their conditions need not be identical. Identical values can stand only once. Records with an inconclusive call do not appear. A call without a number means that no potency is given here. Calls of active or inactive are those of the source. Calls come from the whole dose curve. Potency is the fitted concentration of half-maximal effect.",
  "data": [
    {"assay": "Nuclear factor erythroid 2-related factor 2/antioxidant responsive element (Nrf2/ARE) small molecule agonists: luciferase reporter gene qHTS assay in human keratinocytes (AID 1919969); note: nearly all actives have a fitted effect of over 35% in size", "settings": "KeratinoSens HaCaT ARE-luciferase, luminescence, 24 h; series mostly up to 92.4 µM", "excerpt": "National Center for Advancing Translational Sciences [NCATS]\nDivision of Preclinical Innovation [DPI]\nU.S. Environmental Protection Agency [EPA]\nNational Institutes of Environmental Health Sciences [NIEHS]\nNational Toxicology Program [NTP]\nU.S. Food and Drug Administration [FDA]\nOxidative stress has been implicated in the pathogenesis of a variety of diseases ranging from cancer to neurodegeneration. The antioxidant response element (ARE) signaling pathway plays an important role in the amelioration of oxidative stress. The KeratinoSens (Givaudan, Switzerland) is an in vitro test method which quantifies luciferase induction as a measure of activation of Keap1-Nrf2-antioxidationt/electrophile response element (ARE) dependant pathway in HaCaT human keratinocytes stably transfected with a selectable plasmid. The KeratinoSens assay is a cell-based assay with a reporter cell line to detect potential skin sensitizers by their ability to induce the Nrf2/ARE-response. The activation of the report gene under culture conditions can be detected by ONE-Glo Luciferase Assay System (Promega, Madison, WI). This cell line has been used to screen the Tox21 10K compound library to identify agonists that induce oxidative stress. The cytotoxicity of the Tox21 compound library against the KS-ARE cell line was tested in parallel by measuring the cell viability using CellTiter- Fluor assay system (Promega, Madison, WI) in the same wells.\nHaCaT derived cell line KeratinoSens were dispensed at 1,500 cells/5uL/well in 1536-well white wall/solid bottom plates using a Multidrop Combi (ThermoFisher Scientific, Waltham, MA) dispenser. After the assay plates were incubated at 37 C/5% CO2 for 5 h, 23 nL of compounds dissolved in DMSO, positive controls or DMSO only was transferred to the assay plate by a pintool workstation (Kalypsys, San Diego, CA). The plates were incubated at 37 C/5% CO2 for 23 h, followed by addition of 1uL/well of CellTiter-Fluor reagent into the assay plates using a Flying Reagent Dispenser (Aurora Discovery, San Diego, CA) for cell viability readout that measures cytotoxicity. After 1 h incubation at 37 C/5% CO2 the fluorescence intensity was measured using a ViewLux (PerkinElmer, Shelton, CT) plate reader. Then 4uL/well of One-Glo were added using a Flying Reagent Dispenser. After the plates were incubated at room temperature for 30 min, the luminescence intensity in the assay plates was measured using ViewLux plate reader.", "values": [
      {"smiles": "Cc1noc(NS(=O)(=O)c2ccc(N)cc2)c1C", "Potency": "inactive"},
      {"smiles": "CC(=O)c1ccccn1", "Potency": "inactive"},
      {"smiles": "Oc1ccc(Cc2ccccc2O)cc1", "Potency": "inactive"},
      {"smiles": "C=CC(=O)NC(C)(C)CS(=O)(=O)O", "Potency": "inactive"},
      {"smiles": "COCC(C)N", "note": "(stereo not given)", "Potency": "inactive"},
      {"smiles": "COc1cc(O)c(C(=O)c2ccccc2)cc1S(=O)(=O)O", "Potency": "inactive"},
      {"smiles": "CCn1c2ccccc2c2cc(N)ccc21", "Potency": "inactive"},
      {"smiles": "CSc1ccc(Cl)cc1", "Potency": "inactive"},
      {"smiles": "Cc1ccccc1Cl", "Potency": "inactive"},
      {"smiles": "c1ccc2n[nH]nc2c1", "Potency": "inactive"},
      {"smiles": "C=CCOC(=O)C(=C)C", "Potency": "inactive"},
      {"smiles": "OC(Cn1cncn1)(Cn1cncn1)c1ccc(F)cc1F", "Potency": "inactive"},
      {"smiles": "CC1=CC(=O)CC(C)(C)C1", "Potency": "inactive"},
      {"smiles": "O=C(O)CCCCCCCC(=O)O", "Potency": "inactive"},
      {"smiles": "CCc1ccc(O)cc1", "Potency": "inactive"},
      {"smiles": "NC(=O)NC(N)=O", "Potency": "inactive"},
      {"smiles": "CCCCOC(=O)CCCCCCCCC(=O)OCCCC", "Potency": "inactive"},
      {"smiles": "CCCCC1C(=O)N(c2ccccc2)N(c2ccccc2)C1=O", "Potency": "inactive"},
      {"smiles": "Nc1cc([N+](=O)[O-])ccc1C(=O)O", "Potency": "inactive"},
      {"smiles": "O=[N+]([O-])c1cc(C(F)(F)F)ccc1Cl", "Potency": "inactive"},
      {"smiles": "COc1c(Cl)c(Cl)c(Cl)c(Cl)c1Cl", "Potency": "inactive"},
      {"smiles": "c1ccc(OCCOc2ccccc2)cc1", "Potency": "inactive"},
      {"smiles": "CC(=O)c1ccccc1", "Potency": "inactive"},
      {"smiles": "c1ccc2c(c1)ccc1cc3c(ccc4ccccc43)cc12", "Potency": "17 µM (active) and 2.15 µM (active)"},
      {"smiles": "NC(=O)NC1NC(=O)NC1=O", "note": "(stereo not given)", "Potency": "inactive"},
      {"smiles": "O=c1cc[nH]c(=S)[nH]1", "Potency": "inactive"},
      {"smiles": "CS(=O)(=O)OCCCCOS(C)(=O)=O", "Potency": "inactive"},
      {"smiles": "CC(=O)OCCOC(C)=O", "Potency": "inactive"},
      {"smiles": "O=S(=O)(O)c1ccc2cc(O)ccc2c1", "Potency": "inactive"},
      {"smiles": "C=C(C)C1CC=C(C)C(OC(C)=O)C1", "note": "(stereo not given)", "Potency": "inactive"},
      {"smiles": "Cc1cccc(C(=O)O)c1", "Potency": "inactive"},
      {"smiles": "C=CC(C)(CCC=C(C)C)OC(C)=O", "note": "(stereo not given)", "Potency": "inactive"},
      {"smiles": "N#Cc1ccccc1", "Potency": "inactive"},
      {"smiles": "O=C(O)CCCC(=O)O", "Potency": "inactive"},
      {"smiles": "NC(N)=Nc1nc(CSCC/C(N)=N/S(N)(=O)=O)cs1", "Potency": "inactive"},
      {"smiles": "c1ccc2c(c1)Cc1ccccc1-2", "Potency": "inactive"},
      {"smiles": "Cc1cnc(NC(=O)C2=C(O)c3ccccc3S(=O)(=O)N2C)s1", "Potency": "inactive"},
      {"smiles": "CCCCOC(=O)CC(CC(=O)OCCCC)(OC(C)=O)C(=O)OCCCC", "Potency": "inactive"},
      {"smiles": "Cc1cn([C@H]2C=C[C@@H](CO)O2)c(=O)[nH]c1=O", "Potency": "inactive"},
      {"smiles": "CN(C)CCC(c1ccccc1)c1ccccn1", "note": "(stereo not given)", "Potency": "inactive"}
    ]}
  ]
}
